# Experimental data as given in PubChem BioAssay (EPA / NIEHS).
# Results filed as inconclusive are left out. The source made the active and inactive calls. The calls were made as follows, unless noted: active = hit-call score of the fitted dose curve at least 0.9, where 1 is the maximum; inconclusive = response in the unintended direction; inactive = score below 0.9.
# Tests used:
# [1] = CCTE_Shafer_MEA_acute_spike_number: CCTE's Neural Acute Assay for Total Number of Spikes, Shafer Lab (AID 2284008; active = hit-call score of the fitted dose curve at least 0.9, where 1 is the maximum; inactive = score below 0.9;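 as to AC50: curve fitted for decrease in spike count so AC50 reflects inhibitors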)
# Outline: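 Read-out is the total spike count over 40 min, expressed as percent change from each well's own pre-treatment baseline and fitted in the loss direction against DMSO. Rat cortical neurons were exposed at 0.03-40 uM on DIV 13 or 15.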
# [2] = CCTE_Shafer_MEA_acute_firing_rate_mean: CCTE's Neural Acute Assay for Mean Firing Rate, Shafer Lab (AID 2284009; active = hit-call score of the fitted dose curve at least 0.9, where 1 is the maximum; inactive = score below 0.9;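 also: analyzed for loss of signal so actives lower firing rate relative to DMSO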)
# Outline: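 Primary rat cortical neurons on 16-electrode MEA wells were exposed on DIV 13 or 15 to compound (0.03-40 uM). Spike counts per recording time, averaged over electrodes, were compared between 40-min baseline and 40-min post-exposure recordings as percent change.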
# DIO1 (gene 1733) = assay: CCTE_GLTED_hDIO1: CCTE's human Deiodinase 1 (DIO1) Inhibition Assay, Great Lakes Toxicology and Ecology Division (GLTED) Lab (AID 2283987);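 also: isolated human DIO1 enzyme in a cell-free setup rather than cells; enzyme activity read as free iodide liberated from substrate via Sandell-Kolthoff colorimetry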
# Outline: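 Inhibition of human deiodinase 1 is scored as reduced iodide liberation after a 3 h enzyme–chemical incubation, detected colorimetrically by the Sandell-Kolthoff reaction against DMSO controls.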
# [3] = target: Nucleoli Translocation, AR (gene 367) (UniProt P10275); assay: UPITT_HCI_U2OS_AR_TIF2_Nucleoli_Antagonist: University of Pittsburgh U2OS Androgen Receptor-Transcriptional Intermediary Factor 2 (AR-TIF2) Antagonism High Content Imaging Assay for Nucleoli Translocation (AID 2283997)
# Sequence of Nucleoli Translocation, AR (gene 367) (P10275 whole entry, looked up): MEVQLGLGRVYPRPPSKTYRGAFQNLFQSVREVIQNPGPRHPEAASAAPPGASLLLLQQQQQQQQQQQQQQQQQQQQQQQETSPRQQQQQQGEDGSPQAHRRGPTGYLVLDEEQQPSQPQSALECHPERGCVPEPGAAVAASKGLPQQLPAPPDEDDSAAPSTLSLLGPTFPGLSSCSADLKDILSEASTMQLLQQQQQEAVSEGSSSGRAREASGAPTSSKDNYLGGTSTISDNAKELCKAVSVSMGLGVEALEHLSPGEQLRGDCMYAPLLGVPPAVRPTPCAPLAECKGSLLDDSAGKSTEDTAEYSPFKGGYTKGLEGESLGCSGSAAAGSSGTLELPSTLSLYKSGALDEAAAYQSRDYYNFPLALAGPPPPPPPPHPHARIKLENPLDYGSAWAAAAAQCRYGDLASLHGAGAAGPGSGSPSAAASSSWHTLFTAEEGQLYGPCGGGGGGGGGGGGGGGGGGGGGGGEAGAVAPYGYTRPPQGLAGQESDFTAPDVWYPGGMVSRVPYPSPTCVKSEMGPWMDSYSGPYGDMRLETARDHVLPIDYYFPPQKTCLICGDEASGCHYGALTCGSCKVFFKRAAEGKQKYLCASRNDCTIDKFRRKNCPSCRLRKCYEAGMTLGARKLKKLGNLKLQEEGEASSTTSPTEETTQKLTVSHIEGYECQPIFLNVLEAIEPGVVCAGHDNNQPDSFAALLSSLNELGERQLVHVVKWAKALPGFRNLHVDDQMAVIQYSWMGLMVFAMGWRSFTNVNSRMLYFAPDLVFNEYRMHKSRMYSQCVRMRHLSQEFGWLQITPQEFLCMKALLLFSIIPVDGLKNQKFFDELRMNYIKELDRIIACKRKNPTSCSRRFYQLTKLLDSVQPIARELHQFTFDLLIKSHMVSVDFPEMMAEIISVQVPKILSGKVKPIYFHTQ
# Outline: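 Antagonism is read as loss of nucleolar AR-RFP signal relative to DHT, imaged in U2OS cells also carrying GFP-TIF2. Compounds screened at 20 uM final, 0.2% DMSO; primary actives retested in triplicate.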
# [4] = target: Nucleoli Translocation, AR (gene 367) (UniProt P10275); assay: UPITT_HCI_U2OS_AR_TIF2_Nucleoli_Agonist: University of Pittsburgh U2OS Androgen Receptor-Transcriptional Intermediary Factor 2 (AR-TIF2) Agonism High Content Imaging Assay for Nucleoli Translocation (AID 2283998)
# Outline: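 Readout is red (AR-RFP) fluorescence localized to nucleoli, measured by high-content imaging and analysed for increase relative to DMSO. Compound series spanned 0.195 to 50 uM final in 0.5% DMSO.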
# [5] = target: Ratio of Nucleoli Translocation and Cytoplasm, AR (gene 367) (UniProt P10275); assay: UPITT_HCI_U2OS_AR_TIF2_Nucleoli_Cytoplasm_Ratio_Agonist: University of Pittsburgh U2OS Androgen Receptor-Transcriptional Intermediary Factor 2 (AR-TIF2) Agonism High Content Imaging Assay for Ratio of Nucleoli Translocation and Cytoplasm (AID 2284000);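 also: hits raise the red nucleolar to cytoplasm ratio above vehicle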
# Sequence of Ratio of Nucleoli Translocation and Cytoplasm, AR (gene 367) (P10275 whole entry, looked up): as above
# Outline: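 Compounds tested at 20 uM final in primary screen (0.2% DMSO) and 0.195-50 uM final in dose-response (0.5% DMSO). Imaging of human U2OS cells bearing RFP-AR and GFP-TIF2; endpoint is nucleoli/cytoplasm red signal ratio, positive direction relative to DMSO.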
# [6] = target: Ratio of Nucleoli Translocation and Cytoplasm, AR (gene 367) (UniProt P10275); assay: UPITT_HCI_U2OS_AR_TIF2_Nucleoli_Cytoplasm_Ratio_Antagonist: University of Pittsburgh U2OS Androgen Receptor-Transcriptional Intermediary Factor 2 (AR-TIF2) Antagonism High Content Imaging Assay for Ratio of Nucleoli Translocation and Cytoplasm (AID 2283999);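 also: antagonists lower the DHT-driven ratio of nucleolar to cytoplasmic red signal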
# Outline: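 Compounds were added to U2OS cells carrying red-fluorescent AR and green-fluorescent TIF2, first at 20 uM, with hits confirmed in triplicate and titrated from 0.195 to 50 uM. Nucleolar versus cytoplasmic AR-RFP fluorescence was then quantified by imaging, with analysis relative to DHT.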
# [7] = CCTE_Harrill_HTTr_Apoptosis_DMEM_24hr: (Pilot) CCTE's 24-hour Apoptosis Assessment for the High-Throughput Transcriptomics (HTTr) Platform, in MCF-7 cells cultured in DMEM + 10% fetal bovine serum, Harrill Lab (AID 2283983; active = hit-call score of the fitted dose curve at least 0.9, where 1 is the maximum; inactive = score below 0.9)
# Outline: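 Caspase-3/7 activity read by high-content imaging (CellEvent Green reagent) 24 h after dosing. MCF-7 cells grown in DMEM with 10% FBS received an eight-point concentration series; fits were bidirectional versus DMSO.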
# [8] = CCTE_Harrill_HTTr_Apoptosis_PRF_DMEM_6hr: (Pilot) CCTE's 6-hour Apoptosis Assessment for the High-Throughput Transcriptomics (HTTr) Platform, in MCF-7 cells cultured phenol red-free DMEM + 10% charcoal-stripped fetal bovine serum, Harrill Lab (AID 2283984; active = hit-call score of the fitted dose curve at least 0.9, where 1 is the maximum; inactive = score below 0.9)
# Outline: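 Caspase-3/7 activity (CellEvent Green) read by high-content imaging 6 h after dosing, eight concentrations. Cells: MCF-7, phenol red-free DMEM with 10% charcoal-stripped serum. Curves fit both directions against DMSO.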
# [9] = CCTE_Harrill_HTTr_Apoptosis_PRF_DMEM_24hr: (Pilot) CCTE's 24-hour Apoptosis Assessment for the High-Throughput Transcriptomics (HTTr) Platform, in MCF-7 cells cultured in phenol red-free DMEM + 10% charcoal-stripped fetal bovine serum, Harrill Lab (AID 2283986; active = hit-call score of the fitted dose curve at least 0.9, where 1 is the maximum; inactive = score below 0.9)
# Outline: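 Eight concentrations tested for 24 h on MCF-7 grown in charcoal-stripped serum, phenol red-free DMEM. High content imaging of CellEvent Caspase 3/7 Green signal gives apoptosis read-out, fitted both ways relative to DMSO.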
smiles,measurement,setting,value
CCCCC=O,outcome,[1],inactive
same,outcome,[2],inactive
CCCCCCCCCCCCOC(=O)c1cc(O)c(O)c(O)c1,AC50,DIO1 (gene 1733),53.4 µM (active)
CC(C)[C@@H]1CC[C@@H](C)C[C@H]1O,outcome,[3],inactive
same,outcome,[4],inactive
OCC(CO)(CBr)CBr,outcome,[1],inactive
same,outcome,[2],inactive
Oc1ccc(Cc2ccccc2O)cc1,AC50,[1],0.00292 µM (active)
same,AC50,[2],0.000868 µM (active)
CN(Cc1cnc2nc(N)nc(N)c2n1)c1ccc(C(=O)N[C@@H](CCC(=O)O)C(=O)O)cc1,outcome,[3],inactive
same,outcome,[4],inactive
same,outcome,[5],inactive
CCCCCCCCCCCC,AC50,DIO1 (gene 1733),84.4 µM (active)
same,outcome,[1],inactive
same,outcome,[2],inactive
CC(=O)Nc1ccc(O)cc1,outcome,[3],inactive
same,outcome,[1],inactive
same,outcome,[2],inactive
CC1COCc2cc3c(cc21)C(C)(C)C(C)C3(C)C (stereo not drawn),AC50,[3],9.92 µM (active)
same,outcome,[6],inactive
O=C(c1ccccc1)c1ccccc1,outcome,[3],inactive
same,outcome,[4],inactive
same,outcome,[6],inactive
same,outcome,[5],inactive
O=C(NCc1ncc(C(F)(F)F)cc1Cl)c1c(Cl)cccc1Cl,outcome,[3],inactive
same,outcome,[4],inactive
same,outcome,[6],inactive
same,outcome,[5],inactive
CC(O)COc1ccccc1 (stereo not drawn),outcome,[3],inactive
same,outcome,[4],inactive
same,outcome,[6],inactive
same,outcome,[5],inactive
CCCCc1oc2ccccc2c1C(=O)c1cc(I)c(OCCN(CC)CC)c(I)c1,AC50,[7],81.6 µM (active)
same,outcome,[8],inactive
same,AC50,[9],74.5 µM (active)
same,AC50,[1],8.91 µM (active)
same,AC50,[2],8.87 µM (active)
O=C(O)C(F)(F)OC(F)(F)C(F)(F)OC(F)(F)C(F)(F)OC(F)(F)C(F)(F)C(F)(F)C(F)(F)F,AC50,DIO1 (gene 1733),24.6 µM (active)
CN(C)CCOC(c1ccccc1)c1ccccc1,outcome,[3],inactive
same,outcome,[4],inactive
same,outcome,[5],inactive
same,AC50,[1],4.98 µM (active)
same,AC50,[2],4.98 µM (active)
